Source: PubChem (several laboratories)
Bim-Mcl-1: inhibitors of Bim peptide binding to Mcl-1, primary screen, biochemical, bead-based flow cytometry, multiplex | inhibition, % at 10 µM | Bim peptide-Mcl-1 binding | 190,000 tested, 0.1% active | Induced myeloid leukemia cell differentiation protein Mcl-1 (Homo sapiens), Q07820; in the data active = inhibition above about 40%
GLD-1 RNA inh: GLD-1/TGE RNA complex disruptors, primary screen, biochemical, fluorescence polarization; Female germline-specific tumor suppressor gld-1 (Caenorhabditis elegans), Q17339; purified GLD-1 + fluorescein TGE RNA; inhibition, % at 5.96 µM; 320,000 tested, 0.44% active; AID 2280, 2010;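 active = percent inhibition above a per-plate cutoff, the plate mean of test compounds plus 3 SD, cut at about 30% in these data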
Target sequence (Q17339 whole entry, looked up): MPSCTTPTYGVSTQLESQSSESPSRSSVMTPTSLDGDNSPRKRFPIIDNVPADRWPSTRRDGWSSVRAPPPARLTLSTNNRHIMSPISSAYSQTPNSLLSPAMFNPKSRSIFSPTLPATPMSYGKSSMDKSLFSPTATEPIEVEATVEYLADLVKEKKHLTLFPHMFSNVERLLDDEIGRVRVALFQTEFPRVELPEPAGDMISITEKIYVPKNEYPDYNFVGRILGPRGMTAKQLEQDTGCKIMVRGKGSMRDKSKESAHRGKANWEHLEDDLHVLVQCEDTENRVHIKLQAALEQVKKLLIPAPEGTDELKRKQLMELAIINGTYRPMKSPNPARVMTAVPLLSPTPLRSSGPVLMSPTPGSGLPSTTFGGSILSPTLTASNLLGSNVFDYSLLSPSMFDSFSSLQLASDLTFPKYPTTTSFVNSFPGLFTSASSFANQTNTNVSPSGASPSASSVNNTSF
Mcl1-Noxa inh: Mcl-1/Noxa binding inhibitors, primary screen, biochemical, TR-FRET, 1536-well; Induced myeloid leukemia cell differentiation protein Mcl-1 (Homo sapiens), Q07820; TR-FRET Mcl-1/Noxa peptide binding, 2 h; inhibition, % at 21.7 µM; 220,000 tested, 1.5% active;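 active = compounds that cut the protein-peptide binding signal by more than 50% relative to plate controls in a single-dose test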;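 also: His-tagged Mcl-1 with rhodamine Noxa BH3 peptide and terbium anti-His antibody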
Mcl1 Bid PPI: Mcl-1/Bid binding inhibitors, primary screen, biochemical, TR-FRET, 1536-well; TR-FRET Mcl-1/Bid-Dy647 peptide binding; Induced myeloid leukemia cell differentiation protein Mcl-1 (Homo sapiens), Q07820; 220,000 tested, 0.97% active; inhibition, % at 21.7 µM;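 active = compounds that cut the binding signal by more than half at the single screening dose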;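 also: His-tagged Mcl-1 with europium anti-His antibody binding Bid BH3 peptide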
BCLXL inh: inhibitors of human Bcl-xL, primary screen, biochemical, fluorescence polarization, HTS. inhibition, % at 10.9 µM. AID 2129, 2009. 320,000 tested, 0.7% active. GST-Bcl-xL / FITC-Bim BH3 peptide fluorescence polarization;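 active = inhibition above the mean of all tested compounds plus 3 SD, cutoff set per campaign, cut at about 30% in these data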;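 also: inhibitors lower millipolarization by displacing the labeled peptide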
Target sequence (Q07817 whole entry, looked up): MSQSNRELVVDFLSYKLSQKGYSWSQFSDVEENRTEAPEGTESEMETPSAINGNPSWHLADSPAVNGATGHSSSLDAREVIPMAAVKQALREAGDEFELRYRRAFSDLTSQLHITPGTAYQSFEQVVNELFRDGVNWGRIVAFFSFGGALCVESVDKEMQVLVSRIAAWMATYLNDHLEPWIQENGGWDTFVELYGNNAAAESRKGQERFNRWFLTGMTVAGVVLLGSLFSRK
MCL1-BIM inh: inhibitors of MCL1 binding to BIM-BH3, primary screen, biochemical, fluorescence polarization. Induced myeloid leukemia cell differentiation protein Mcl-1 (Homo sapiens), Q07820. GST-MCL1 / FITC-Bim-BH3 fluorescence polarization. inhibition, % at 10.9 µM. 320,000 tested, 0.68% active. AID 2057, 2009;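 active = inhibition above the mean inhibition of all tested compounds plus 3 SD, set per campaign, cut at about 40% in these data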;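 also: higher means more loss of mP so more displacement of Bim peptide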
Large screens that a line does not name were inactive. Hits are enriched below; roughly 2.3% of the tested compounds scored in any of these assays.

Cc1[nH]c2ccccc2c1/C=N\NC(=O)CNc1ccc2c(c1)OCO2	Mcl1-Noxa inh 56
COc1cc(OC)c(C2Nc3ccccc3NC3=C2C(=O)CC(C)(C)C3)cc1OC (stereo not drawn)	none (no result: Bim-Mcl-1, Mcl1-Noxa inh, Mcl1 Bid PPI)
CCc1nc2ccc(C(=O)N3CCN(c4ccccc4F)CC3)cc2nc1CC	none (no result: Bim-Mcl-1, Mcl1-Noxa inh, Mcl1 Bid PPI)
Cc1ccc(-c2cc(C(=O)OCC(=O)N(C)C3CCS(=O)(=O)C3)c3ccccc3n2)o1 (stereo not drawn)	Mcl1-Noxa inh 78
CCc1nc2oc3cc(OC)ccc3c(=O)c2c(=O)n1Cc1ccccc1	none
Cc1ccccc1NC(=O)Cn1c(O)c(N=NC(=O)c2ccccc2O)c2ccccc21	Mcl1 Bid PPI 66.0
Cc1cc2nc(/C=C/c3nc4cc(C)c(C)cc4[nH]3)[nH]c2cc1C	Mcl1-Noxa inh 79 (no result: Bim-Mcl-1)
CCOC(=O)c1ccc(NS(=O)(=O)N2CCCCCC2)cc1	Mcl1 Bid PPI 78
FC(F)(F)c1nnc2ccc(Sc3ccccn3)nn12	none
COC(=O)c1cc2ccccn2c2c(C(=O)OC)c(C(=O)OC)cc1-2	none
N#Cc1cc2ccccc2nc1SCC(=O)Nc1ccc(S(=O)(=O)N2CCCC2)cc1	GLD-1 RNA inh 45
COC(=O)c1ccccc1NC(=O)c1ccc(COc2ccc3c(c2)CCC3)cc1	Mcl1 Bid PPI 58
O=C1NC(=Nc2ccc3ccccc3c2)S/C1=C/c1ccco1	Mcl1-Noxa inh 64
Cc1cc(NC(=O)C(=O)NCCN2CCN(C(=O)c3cccs3)CC2)ccc1Br	none
Nc1ccc(N2CCN(c3ccc(F)cc3)CC2)cc1	Mcl1-Noxa inh 61
CCC(=O)c1ccc(OC(=O)N2CCOCC2)cc1	none (no result: Bim-Mcl-1, Mcl1-Noxa inh, Mcl1 Bid PPI)
CCOC(=O)C1CCCN(CC(=O)Nc2nccs2)C1 (stereo not drawn)	none (no result: Bim-Mcl-1, Mcl1-Noxa inh, Mcl1 Bid PPI)
CC(=O)/C(=N\Nc1ccccc1)Sc1cccc2cccnc12	Mcl1-Noxa inh 69
O=C(O)CC1(CC(=O)Nc2cccc(C(=O)O)c2)CCCC1	none (no result: Bim-Mcl-1, Mcl1-Noxa inh, Mcl1 Bid PPI)
C/C(=N/NC(=O)c1ccccn1)c1ccc(O)cc1	Mcl1 Bid PPI 96 (no result: Bim-Mcl-1)
O=C1N=C(N2CCOCC2)S/C1=C\c1ccc(-c2ccccc2Cl)o1	BCLXL inh 40
Nc1nc(N)c2cc(Sc3ccc4ccccc4c3)ccc2n1	Mcl1-Noxa inh 84.3 (no result: Bim-Mcl-1)
O=C(NCc1ccc(/C=c2\sc3n(c2=O)CCN=3)o1)C(=O)Nc1ccccc1	Mcl1-Noxa inh 56
NC1=NC(=O)/C(=C/c2cn(CCC(=O)O)nc2-c2ccc(F)cc2)S1	Mcl1-Noxa inh 55
Cc1ccc(C)c(S(=O)(=O)C(C#N)c2nc3ccccc3nc2N2CCOCC2)c1 (stereo not drawn)	none
CC1CCCC(NCC(=O)Nc2ccc(C(N)=O)cc2)C1C (stereo not drawn)	none
COc1cccc(N/C(SCc2ccccc2C)=C(/C#N)C(=O)NCc2cccs2)c1	Mcl1 Bid PPI 54.0
CCOc1cc(C(=O)NCCCn2ccnc2)cc(OCC)c1OCC	none
CCOC(=O)CCNC(C)C1COc2ccccc2O1 (stereo not drawn)	Mcl1 Bid PPI 56
N#C/C(=C\c1sc(N2CCOCC2)nc1-c1ccccc1)C(=O)Nc1cccc2ccccc12	Mcl1 Bid PPI 57 (no result: GLD-1 RNA inh, BCLXL inh, MCL1-BIM inh)
CC1CN(C2CCN(S(=O)(=O)Cc3ccccc3)CC2)CC(C)O1 (stereo not drawn)	Mcl1 Bid PPI 51
CCOC(=O)c1c(-c2ccco2)csc1NC(=O)CSc1nnc(N)s1	Mcl1 Bid PPI 80.4
COc1ccc(N)c2c1OCCC2=O	Mcl1-Noxa inh 57
CC(=O)C1=C(S(=O)(=O)c2ccc(C)cc2)CS(=O)(=O)C1	Mcl1-Noxa inh 78 (no result: GLD-1 RNA inh, BCLXL inh, MCL1-BIM inh)
O=C(O)c1cc2[nH]c3c(c2cc1Cl)CCCC3	none (no result: Bim-Mcl-1, Mcl1-Noxa inh, Mcl1 Bid PPI)
CCC(CC)=N/N=C/c1c(O)n(CC)c2cc(C3=NNC(=O)CC3)ccc12	Mcl1 Bid PPI 66
O=c1oc2ccccc2c(Nc2cc3ccccc3cc2O)c1[N+](=O)[O-]	Mcl1-Noxa inh 52.5
CCOC(=O)N1CCN(Cc2c(F)cccc2F)CC1	Mcl1 Bid PPI 52
CCCc1nc2oc3cc(OC)ccc3c(=O)c2c(=O)n1CCc1ccccc1	Mcl1 Bid PPI 69 (no result: Bim-Mcl-1)
COc1ccc(NS(=O)(=O)c2cc(NC(=O)c3ccccn3)ccc2OC)cc1Br	none (no result: Bim-Mcl-1, Mcl1-Noxa inh, Mcl1 Bid PPI, BCLXL inh, MCL1-BIM inh)
Cc1ccc(-c2c(=O)n(OCc3ccccn3)c3ccccc3[n+]2[O-])cc1	none (no result: GLD-1 RNA inh, BCLXL inh, MCL1-BIM inh)
O=C(O)c1ccccc1C(=O)Nc1ccc(S(=O)(=O)Nc2ccc(F)cc2)cc1	none (no result: Bim-Mcl-1, Mcl1-Noxa inh, Mcl1 Bid PPI)
CC1CCC(NS(=O)(=O)c2ccc(N3CCCC3=O)cc2)CC1 (stereo not drawn)	none (no result: Bim-Mcl-1, Mcl1-Noxa inh, Mcl1 Bid PPI)
CCn1c2ccccc2c2cc(NC(=O)CNCC3CCCO3)ccc21 (stereo not drawn)	Mcl1-Noxa inh 52
COc1cc(/C=C(\C#N)c2nc3ccc(C)cc3[nH]2)c([N+](=O)[O-])cc1OC	none
COC(=O)c1cc(N=Nc2sc(N)nc2C)cc(C(=O)OC)c1	Mcl1-Noxa inh 53 (no result: Bim-Mcl-1)
Cc1cc(C(=O)CSc2nnc(-c3cccs3)n2Cc2ccccc2)c(C)n1C	none
O=C(COC(=O)c1ccc(S(=O)(=O)N2CCCCCC2)cc1)NCc1ccc(Cl)cc1	none (no result: Bim-Mcl-1, Mcl1-Noxa inh, Mcl1 Bid PPI)
COC(=O)CCCC(=O)N1CCCC(CCC(=O)NCc2ccc(F)c(F)c2)C1 (stereo not drawn)	none
O=C(NCCS(=O)(=O)N1CCN(c2ccccc2F)CC1)c1ccc2c(c1)OCO2	none (no result: Bim-Mcl-1, Mcl1-Noxa inh, Mcl1 Bid PPI)
COC(=O)Cc1nnc(Nc2cccc(C)c2)c2ccccc12	none (no result: Bim-Mcl-1)
Cc1ccc(S(=O)(=O)N2CCOCC2)cc1NC(=O)CN1CCN(c2ccc(O)cc2)CC1	Mcl1-Noxa inh 51.9
CCN(C(=O)COC(=O)c1cc(-c2cccs2)nc2ccccc12)C1CCS(=O)(=O)C1 (stereo not drawn)	none
CCOC(=O)N1CCN(C(=O)CSc2ccc3nnc(CCNC(=O)c4ccc(OC)cc4)n3n2)CC1	Mcl1 Bid PPI 89
O=c1oc2ccccc2c(Nc2ccccc2O)c1[N+](=O)[O-]	none
O=c1/c(=C\c2cc([N+](=O)[O-])cc([N+](=O)[O-])c2O)sc2nc3ccccc3n12	Mcl1-Noxa inh 105, Mcl1 Bid PPI 91
Cc1cc(NC(=O)CSc2nnc(NC(=O)C3CC(=O)N(c4ccccc4)C3)s2)no1 (stereo not drawn)	Mcl1 Bid PPI 51
CCS(=O)(=O)NCc1ccc2c(c1)cc(C)n2C	Mcl1 Bid PPI 70
Cc1ccc(C(=O)NCCc2csc(-c3cccnc3)n2)cc1	none
Cc1cccc(CS(=O)(=O)Cc2ccc(C(=O)O)o2)c1	Mcl1-Noxa inh 56
